A549 tox = counter-screen for Nrf2 inhibitors: cytotoxicity in A549 cells; AID 504648; A549 ARE-Fluc cells, CellTiter-Fluor viability, 18-24 h; 0.16% of 390,000 active; Potency, µM (top dose mostly 46 µM), inactives show at the top dose activity change, negative = cytotoxicity, hits mostly inhibitors; also: potency is read from the fitted curve at half-maximal effect
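Cytotoxicity counterscreen: CellTiter-Fluor fluorescence was measured in A549 ARE_Fluc cells after 18-24 h of compound exposure in a concentration series. The subsequent BugLite luminescent read reports ARE-luciferase activity.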
PI4K2A block = PI4K2A (human) kinase inhibition. Q9BTU6. purified PI4K2A, ADP-Glo luminescence, 1 h; active compounds read low. activity change, negative = inhibition, % at 76.9 µM. 0.13% of 420,000 active; in the data active = activity change below about -50%; inconclusive = mostly about -30% to -49%;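 also: -100% = wells without enzyme as full effect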
Target sequence (Q9BTU6 whole entry, looked up): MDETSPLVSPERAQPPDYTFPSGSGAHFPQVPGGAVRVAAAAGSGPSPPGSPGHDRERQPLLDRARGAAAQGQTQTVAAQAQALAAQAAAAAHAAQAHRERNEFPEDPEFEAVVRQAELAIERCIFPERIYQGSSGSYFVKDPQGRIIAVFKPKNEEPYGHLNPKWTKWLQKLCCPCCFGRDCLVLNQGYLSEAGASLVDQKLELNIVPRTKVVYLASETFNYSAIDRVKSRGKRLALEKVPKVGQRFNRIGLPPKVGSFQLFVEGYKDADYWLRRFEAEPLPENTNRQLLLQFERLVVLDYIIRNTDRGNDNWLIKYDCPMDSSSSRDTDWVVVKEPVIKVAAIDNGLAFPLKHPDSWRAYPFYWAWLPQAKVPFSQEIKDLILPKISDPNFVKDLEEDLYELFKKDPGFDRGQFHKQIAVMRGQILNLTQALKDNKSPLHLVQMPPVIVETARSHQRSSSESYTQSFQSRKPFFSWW
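ADP-Glo luminescence measured ADP generated by PI4K2A enzyme (4 ug/mL before mixing) with 1.2 mM PI substrate (pre-mix) and 300 microM ATP (pre-mix). Tris pH7.5 buffer with MgCl2, Triton X-100; 1 h reaction at ambient temperature.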
KB-V1 MDR tox = kills drug-selected multidrug resistant KB-V1 cells. KB-V1 MDR cells viability, CellTiter-Glo, 72 h. AID 1347076. Potency, µM (titrated, usually from 46.1 µM), hits mostly cytotoxic. 3.4% of 400,000 active; also: potency is read from the fitted curve at half-maximal effect; nearly all actives have a fitted effect of over 60% in size
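KB-V1 cells (P-gp-expressing MDR subline of KB-3-1) in phenol-red-free DMEM with 10% FBS were exposed to library compounds over a concentration series for 72 h at 37 degrees C. Viability read by CellTiter-Glo luminescence; concentration-effect curves fitted after normalization.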
Nrf2 inh = inhibitors of Nrf2 signaling; AID 504444; Potency, µM (series often up to 46 µM), without a hit: at the top dose activity change, negative = inhibition, most hits filed as inhibitors; 2.1% of 360,000 active; A549 ARE-Fluc reporter, luciferase luminescence, 18-24 h; also: potency is read from the fitted curve at half-maximal effect; nearly all actives have a fitted effect of over 60% in size
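Concentration-response testing used A549 ARE_Fluc cells at 5000 cells/well. Following an 18-24 h compound incubation, viability was read by fluorescence (Ex 405/Em 525) and luciferase output by luminescence.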
Giardia kill = Giardia lamblia killing; Giardia lamblia trophozoite viability; activity change, % at 7.66 µM, hits read low; 0.15% of 340,000 active; in the data active = activity change below about -80%; inconclusive = between about -30% and that limit;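 also: parasites exposed to compound for two days anaerobically before the ATP read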
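Luminescence from cellular ATP indicates surviving trophozoites (100 cells/well) following 48 hrs anaerobic compound treatment at 37 deg C; signal develops 15-30 min at room temperature.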
KB-3-1 tox = KB-3-1 parental cell cytotoxicity; AID 1347075; 1.4% of 400,000 active; Potency, µM (top dose mostly 46.1 µM), actives largely listed as cytotoxic; KB-3-1 viability, CellTiter-Glo ATP luminescence, 72 h; also: potency is read from the fitted curve at half-maximal effect; nearly all actives have a fitted effect of over 60% in size
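Luminescent ATP read-out (CellTiter-Glo) measures survival of drug-naive KB-3-1 cells after 72 h compound exposure at 37 °C. Titration series was screened from lowest to highest concentration, with DMSO vehicle plates as background controls.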
* marks the source's active call; other numbers are inactive results; ! = not active in a repeat; [ ] = remark or other dose. Sampled rows, rich in hits. Any-hit rate of the full collection: about 5.7%. Unless noted, calls follow the shape of the dose curve; as a rule, active = well fitted curve in the direction sought with a large enough effect; inconclusive = small, poorly fitted or top-dose-only effect, or another doubt; inactive = no such curve, though single readings can be large; an effect the other way counts as inactive or inconclusive. Unless noted, % is scaled to controls: 0 for no effect and ±100 for the full control effect.

Cc1ccc(S(=O)(=O)Nc2cc(S(=O)(=O)c3ccc(C)cc3)c(O)c3cccnc23)cc1 was read as A549 tox -2% and Nrf2 inh 18%.
Screening COc1ccc(N2CCN(c3cc(C(=O)NC4CCCCC4)ncn3)CC2)cc1OC returned PI4K2A block -8, KB-V1 MDR tox 15µM* and KB-3-1 tox inactive.
For O=C(Nc1cccnc1)c1ccc(COc2ccccc2Br)cc1 the results were A549 tox -27%, PI4K2A block -4, KB-V1 MDR tox inconclusive, Nrf2 inh 13µM*, Giardia kill -4 and KB-3-1 tox inconclusive.
Screening CC(=O)ON(C(C)=O)c1ccc(/C=C2\C=Cc3ccccc32)cc1 returned KB-V1 MDR tox inactive and KB-3-1 tox inactive.
`COc1ccc(N2CCN(C(c3cccs3)C(C)NS(=O)(=O)c3ccccc3)CC2)cc1` (centres undefined) gave A549 tox -4%, PI4K2A block 3, KB-V1 MDR tox inconclusive, Nrf2 inh inconclusive, Giardia kill 11 and KB-3-1 tox 21µM*.
`NS(=O)(=O)c1ccc(N=Nc2c(-c3ccccc3)[nH]n(-c3nc(-c4ccccc4)cs3)c2=O)cc1` gave A549 tox inconclusive, PI4K2A block -1, KB-V1 MDR tox 21µM*, Nrf2 inh 4.6µM*, Giardia kill 9 and KB-3-1 tox inconclusive.
Screening Cc1ccc(NS(=O)(=O)c2cc3c(cc2-c2ccccc2)NC(=O)CO3)cc1C returned A549 tox 3% and Nrf2 inh 2%.
Screening CC(C)(C)c1ccc(C(=O)Nc2sc3c(c2C(=O)O)CCC3)cc1 returned A549 tox -20%, PI4K2A block -5, KB-V1 MDR tox inconclusive, Nrf2 inh inconclusive, Giardia kill 3 and KB-3-1 tox 3.3µM*.
Screening O=C(N/N=C/c1ccc([N+](=O)[O-])o1)c1ccccc1-n1cccc1 returned A549 tox -19%, PI4K2A block 0, KB-V1 MDR tox inconclusive, Nrf2 inh inconclusive, Giardia kill -99* and KB-3-1 tox inconclusive.
`COc1ccc(/C=C/C(=O)NCc2cnn(C)c2C)cc1COc1ccc(Br)cc1` gave A549 tox -24%, PI4K2A block 2, KB-V1 MDR tox 15µM*, Nrf2 inh inconclusive, Giardia kill -5 and KB-3-1 tox inactive.
Screening Cc1ccc(C)c(CN2CCC(CNC(=O)Nc3ccc(C)c(C)c3)CC2)c1 returned A549 tox -9%, PI4K2A block 0, KB-V1 MDR tox 18µM*, Nrf2 inh -2%, Giardia kill 6 and KB-3-1 tox inconclusive.
COC1=C(Nc2ccccc2)C(=O)c2ccccc2C1=O was read as A549 tox -2%, PI4K2A block inconclusive, KB-V1 MDR tox inconclusive, Nrf2 inh -1%, Giardia kill -2 and KB-3-1 tox 21µM*.
For Cc1ccc(-n2c(SCC(=O)Nc3ccc4c(c3)OCCO4)nnc2-c2ccccn2)cc1 the results were PI4K2A block 2.
CCc1ccc(/C=N/NC(=O)c2cc(C3CC3)nc3ccccc23)s1 was read as A549 tox inconclusive, PI4K2A block -2, KB-V1 MDR tox 5.2µM*, Nrf2 inh inconclusive, Giardia kill 25 and KB-3-1 tox 5.2µM*.
`CC(C)CSc1nnc(-c2ccco2)n1C` gave PI4K2A block -1.
For COc1ccccc1NC(=O)CN1C(=O)C2(SCC(=O)N2c2ccc(F)c(F)c2)c2ccccc21 (centres undefined) the results were A549 tox 1%, PI4K2A block 2, KB-V1 MDR tox inactive, Nrf2 inh inconclusive and KB-3-1 tox inconclusive.
CCOC(=O)N1CCC(NC(=O)c2ccc3c(c2)N=C(CC)c2cc(C)ccc2S3)CC1 was read as A549 tox 5%, PI4K2A block 4, KB-V1 MDR tox inconclusive, Nrf2 inh 23µM*, Giardia kill -6 and KB-3-1 tox 7.3µM*.
For COc1ccc(CCNC(=O)c2cc(-c3ccc(C)c(C)c3)nc3ccccc23)cc1OC the results were A549 tox -5%, PI4K2A block -3, KB-V1 MDR tox inactive and KB-3-1 tox inactive.
O=C(Cn1c(=O)n(-c2ccc(Cl)cc2)c(=O)c2c3c(sc21)CCCCC3)Nc1cccc(Cl)c1 was read as A549 tox -4%, PI4K2A block 7, KB-V1 MDR tox inactive, Nrf2 inh 9% and KB-3-1 tox inactive.
CCCCCC(=O)O[C@]1(C(C)=O)CC[C@H]2[C@@H]3CCC4=CC(=O)CC[C@]4(C)[C@H]3CC[C@@]21C was read as A549 tox inconclusive, PI4K2A block 1, KB-V1 MDR tox inconclusive, Nrf2 inh 21µM*, Giardia kill 20 and KB-3-1 tox inconclusive.
For Cc1c(C(=O)N2CCN(Cc3ccc4c(c3)OCO4)CC2)sc2ncnc(N3CCN(c4ccccc4F)CC3)c12 the results were A549 tox -3%, PI4K2A block -3, KB-V1 MDR tox inactive, Nrf2 inh 1%, Giardia kill 11 and KB-3-1 tox inconclusive.
`CC1CCC2(CCC(=O)N2CCCOC(=O)NC(C)(C)C)CC1` (centres undefined) gave PI4K2A block 0.
For Cc1ccc(S(=O)(=O)N2CC[C@@]3(Cc4ccccc4)Cc4ccccc4C[C@@H]23)cc1 the results were PI4K2A block 3.
For O=C(NCc1cccnc1)/C(=C/c1ccc(-c2ccc(Cl)cc2)o1)S(=O)(=O)c1ccccc1 the results were A549 tox inconclusive, PI4K2A block 3, KB-V1 MDR tox inconclusive, Nrf2 inh 21µM*, Giardia kill -4 and KB-3-1 tox inactive.
`COc1ccccc1Nc1c2c(nc3ccc(NC(=O)/C=C/c4cccc(OC)c4OC)cc13)CCCC2` gave A549 tox inconclusive, PI4K2A block 0 and Nrf2 inh -10%[9.27 µM].
For COC(=O)C1=C(C)NC(C)=C(C(=O)OC)C1c1ccccc1[N+](=O)[O-] the results were A549 tox 1%, PI4K2A block 3, KB-V1 MDR tox 8.2µM*!, Nrf2 inh -22%, Giardia kill 3 and KB-3-1 tox inactive.
For CCOC(=O)c1cccc(Nc2ncnc3ccccc23)c1 the results were A549 tox -12%, PI4K2A block -1, KB-V1 MDR tox 12µM*, Giardia kill 14 and KB-3-1 tox inactive.
